From PMC7819943, “Rice protein-binding microarrays: a tool to detect cis-acting elements near promoter regions in rice”
In all, about 39,000 sequences were measured (“fluorescence intensity (a.u.)”: median about 4,300, highest 2% from about 39,000 on). This excerpt belongs to a sample that is enriched for the highest values.

molecular target: T1, OsSMF1 (Oryza sativa, UniProt Q6ZLB0 1-436); assay: protein-binding microarray (RPBM); PBS, 2% BSA, 51.3 ng/ul salmon testes DNA, 50 uM zinc acetate, 200 nM TF, 25 C, 1 h; high values mean tight binding; conditions: protein: recombinant; tags: N-terminal polyhistidine and DsRed monomer fusion (pET32a); chain copies: 2; label: CyDye5-dUTP incorporated in the synthesized complementary strand; 3' TTTTT single-stranded linker to array surface; dsDNA, one strand shown
T1 sequence: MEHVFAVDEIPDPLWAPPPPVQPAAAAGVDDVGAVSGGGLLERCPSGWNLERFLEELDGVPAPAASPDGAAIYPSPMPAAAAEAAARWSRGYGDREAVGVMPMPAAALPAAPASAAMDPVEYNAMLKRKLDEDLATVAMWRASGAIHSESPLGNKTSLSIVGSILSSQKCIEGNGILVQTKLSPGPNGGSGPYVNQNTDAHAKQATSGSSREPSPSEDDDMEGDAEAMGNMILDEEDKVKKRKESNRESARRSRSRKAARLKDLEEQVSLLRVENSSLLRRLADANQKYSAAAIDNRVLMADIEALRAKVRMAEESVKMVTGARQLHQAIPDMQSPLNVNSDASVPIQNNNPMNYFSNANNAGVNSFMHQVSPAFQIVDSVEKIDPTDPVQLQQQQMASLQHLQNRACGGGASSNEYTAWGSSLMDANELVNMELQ
Summary of the method: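 Using Ni–NTA, transcription factors fused N-terminally to polyhistidine and DsRed were purified after expression in E. coli BL21-CodonPlus. These were incubated at 200 nM with a blocked, double-stranded custom Agilent array for 1 h at 25 °C in a buffer containing 50 µM zinc acetate, and the array was washed. The binding signal is per-feature fluorescence intensity (arbitrary units) on an Axon 4000B scanner.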

Sequence	binding signal
TTCACATCGTTGCAATAAATAATTATACCACTACTTCATACGGAGTCACCTAGTGCAG	24800 fluorescence intensity (a.u.)
CGCTGTGGTGTGCAGCGGCGGTGCCACGTCCCTATTTAAACGGAGTCACCTAGTGCAG	10900 fluorescence intensity (a.u.)
CTAAAACAGGCGAGTAGGATATACTACCTTCAATTATATTCGGAGTCACCTAGTGCAG	40600 fluorescence intensity (a.u.)
TGCCCACGCCGCGCCGCCGCCTCCTCCTCCTCCTCCTCCTCGGAGTCACCTAGTGCAG	46900 fluorescence intensity (a.u.)
TCTAAGACTGAACTTTCCTGTATACATATATTTTGAAAAGCGGAGTCACCTAGTGCAG	24600 fluorescence intensity (a.u.)
AAGTTATACTTAAAGTATTATAAATAATAAAGTAAGTCACCGGAGTCACCTAGTGCAG	34100 fluorescence intensity (a.u.)
AATGCTGCAATTTCTCGTTGACTAGACTTCACATGCAGCTCGGAGTCACCTAGTGCAG	5400 fluorescence intensity (a.u.)
GTATCAAAACATATTCAATCATAGATTTAATGAAAACTAACGGAGTCACCTAGTGCAG	3360 fluorescence intensity (a.u.)
TTATTTTGGTCAGTTGAAGTGTGGAAAATGGTGAAAATCTCGGAGTCACCTAGTGCAG	3880 fluorescence intensity (a.u.)
AGAAGCGCGCCGAGGAGGCCCGCTCGTTCAACCGCGCCGCCGGAGTCACCTAGTGCAG	65500 fluorescence intensity (a.u.)
TGTGACACATGTTACACATAATTATTATGTGAGTGGTAAACGGAGTCACCTAGTGCAG	4020 fluorescence intensity (a.u.)
TTAGTATTTAAAATTTAAAAGCAAAGTCATTCTCCTTCTACGGAGTCACCTAGTGCAG	8610 fluorescence intensity (a.u.)
ACACATGCTTCAAGTGGCTAAGAGGGCATCCTCCCTTTTACGGAGTCACCTAGTGCAG	16000 fluorescence intensity (a.u.)
AAGTCCTCCCACAAGTCAACCAACCAAAACCACGTCCAAACGGAGTCACCTAGTGCAG	3420 fluorescence intensity (a.u.)
CCACGCTATCCCATGCGATTCGAGAAGGTTCCACACACACCGGAGTCACCTAGTGCAG	41300 fluorescence intensity (a.u.)
TTTACTGTAGCACCACATTGTCAAATTATGACGTAATTAGCGGAGTCACCTAGTGCAG	5440 fluorescence intensity (a.u.)
GCGGCTCGCCGTCATATGCGACGTGGCATGCACGACGCCGCGGAGTCACCTAGTGCAG	14300 fluorescence intensity (a.u.)
CCGTCGCCGGCGGCGGATCGGCCCCACATCACCTCGGCCTCGGAGTCACCTAGTGCAG	3250 fluorescence intensity (a.u.)
GATCAAATTGCCACGTAAGCGCCACGTCAATGCCATGTCACGGAGTCACCTAGTGCAG	48000 fluorescence intensity (a.u.)
AAGCTTTGCATTTGGGCGCTGGGCATGTCAGCGTCCGGTTCGGAGTCACCTAGTGCAG	4440 fluorescence intensity (a.u.)
GGCGGCAGCGACGGCGGAGGCGAGGGAGGGGAGGCGGCGGCGGAGTCACCTAGTGCAG	3930 fluorescence intensity (a.u.)
CATAATATGGTAGTGTTGTTTCTCATGCAAGTATTGGCGTCGGAGTCACCTAGTGCAG	3160 fluorescence intensity (a.u.)
CAAATCAAATTACCACATAAGCACCACGTCAATGCCACGTCGGAGTCACCTAGTGCAG	22200 fluorescence intensity (a.u.)
GGCAACGCACCACGCTGCACGCGTCCGTGGTCGCCGCGAACGGAGTCACCTAGTGCAG	3150 fluorescence intensity (a.u.)
CCATGGCGGGGTGTATTGTTGTTGTATTTGGGGTTCTGGTCGGAGTCACCTAGTGCAG	3630 fluorescence intensity (a.u.)
AAATCACACCCACGCTCGTGCCCATTGGGTCGGGTATCCGCGGAGTCACCTAGTGCAG	3550 fluorescence intensity (a.u.)
ATAGTTGTGATTAGATTGTGACGTACACAATGAGTATGCACGGAGTCACCTAGTGCAG	5250 fluorescence intensity (a.u.)

Sequence	binding signal
AGTCTCAGATCTACTTGCGGCGGCGAAGGCTCGGGAGGGGCGGAGTCACCTAGTGCAG	3530 fluorescence intensity (a.u.)
CCGAGAGAAAGAGAGCAAGAGAGAGAGACGGGCTCAAGAGCGGAGTCACCTAGTGCAG	4560 fluorescence intensity (a.u.)
AATGTCCCATCTTTCGTGTGTAAGGCACGTTAGTCTCAGGCGGAGTCACCTAGTGCAG	4290 fluorescence intensity (a.u.)
TCCGTTCTGTTTATGAATAACGGTCGAAAACGTAATAACCCGGAGTCACCTAGTGCAG	46300 fluorescence intensity (a.u.)
CCCGGGCCTCGCCGCGCCGCGCCACGCCACGCCTCCGCCCCGGAGTCACCTAGTGCAG	7580 fluorescence intensity (a.u.)
TCTATAAATATGATGTGGCTATGTACTCAGTACTCACCTGCGGAGTCACCTAGTGCAG	6690 fluorescence intensity (a.u.)
CCGTCGCCGTCGGCACCGCCGCCGGAGCTCCTCCCTGCTCCGGAGTCACCTAGTGCAG	3220 fluorescence intensity (a.u.)
CTACTGACACGTAGGTGCCACCATGGCATGCCACGTCAGCCGGAGTCACCTAGTGCAG	61500 fluorescence intensity (a.u.)
AGAGCTGAGCCTTATGTGTGGTCTGTCTGTGCCTAGTCGACGGAGTCACCTAGTGCAG	48400 fluorescence intensity (a.u.)
CTTATCTACTTGATATTTGCATATGTATACAGTTTTACTGCGGAGTCACCTAGTGCAG	3220 fluorescence intensity (a.u.)
TGTTTGTCGTGACTTAGCTTAGTTGTTGCTGTTGTTGAGCCGGAGTCACCTAGTGCAG	3400 fluorescence intensity (a.u.)
TTTAGATGGCGGTTTTGGCTGACGTGGCGTCTACGTGACGCGGAGTCACCTAGTGCAG	30700 fluorescence intensity (a.u.)
AGTAAAAGGAGCCACGTAGGCGCCACGTCATCCAAAACCACGGAGTCACCTAGTGCAG	47600 fluorescence intensity (a.u.)
GAATCTAGTAGCTTGCATCCTTTACATCTTCTCATCCTGTCGGAGTCACCTAGTGCAG	32700 fluorescence intensity (a.u.)
AAATACATCCAAGAACACAATATATTCCAATATTTTGTCACGGAGTCACCTAGTGCAG	34500 fluorescence intensity (a.u.)
TGATTGCAACAGGTGGGCTGGTTTTGCGTCATTTGACCAGCGGAGTCACCTAGTGCAG	51900 fluorescence intensity (a.u.)
ACAAATACTGATACATATACCTATACGTATGCGTCACCGTCGGAGTCACCTAGTGCAG	8380 fluorescence intensity (a.u.)
TTTCTTTTCAGACGATGACGTCACACCGTTCTTCATGTATCGGAGTCACCTAGTGCAG	12300 fluorescence intensity (a.u.)
TACTTCTACCTACCTTACCAAGTCCTGACAGTTACAACGTCGGAGTCACCTAGTGCAG	55400 fluorescence intensity (a.u.)
TTTCTCTGAACGACCGGCCACGTTAAACTAAGGCCAAGTCCGGAGTCACCTAGTGCAG	65500 fluorescence intensity (a.u.)
AGATAATCCATAATAATAATTAGCTTAATAATCTAAATCACGGAGTCACCTAGTGCAG	27300 fluorescence intensity (a.u.)
AGTATGCTTTTCTTAACGATGACGTCAGCATACACCTCGGCGGAGTCACCTAGTGCAG	45200 fluorescence intensity (a.u.)
TTTGCCCATTTTATTCCCTTGCGTCATCCATTTACTGCTTCGGAGTCACCTAGTGCAG	13800 fluorescence intensity (a.u.)
ACAAGAGCCAGCGCGGCGTGTGTGCGCGATTTCTCTCTTCCGGAGTCACCTAGTGCAG	3210 fluorescence intensity (a.u.)
ATTATTCATAAGCTGAATATTCTTATTCATACATTCGGATCGGAGTCACCTAGTGCAG	6460 fluorescence intensity (a.u.)
CAAATTTTAATCCTAGAAAAGCTTATATTTGAAGGAGAAGCGGAGTCACCTAGTGCAG	31100 fluorescence intensity (a.u.)
CACAACCACAAGGTTGTCATTACCTCTATCATCGGTGTAACGGAGTCACCTAGTGCAG	3380 fluorescence intensity (a.u.)
